{"source": "ChEMBL document CHEMBL4513216", "about": "“Probing the Open Global Health Chemical Diversity Library for Multistage-Active Starting Points for Next-Generation Antimalarials” (ACS Infect Dis, 2020)", "note": "The whole screen tested about 69,000 compounds, of which about 8,600 (12%) showed an effect of 50% or more. This is one part of a sample in which strong results are shown more often than they occur.", "data": [{"test_system": "Plasmodium berghei", "experiment": "Screen against P. berghei liver stage (PbLuc), transformed with Luciferase, at 10uM", "assay_type": "functional, HepG2", "settings": "tested at 10 uM", "units": {"INHIBITION": "%"}, "values": [{"molecule": "Cc1ccccc1C1CCCN1Cc1nc2c(cnn2C)c(=O)[nH]1", "note": "(stereo not drawn)", "INHIBITION": -52.5}, {"molecule": "CCC(C)C(=O)NCCc1nc(C(F)(F)F)cs1", "note": "(stereo not drawn)", "INHIBITION": 5.42}, {"molecule": "CCn1cc(Cl)c(C(=O)NCCCN(C)C)n1", "INHIBITION": 39.1}, {"molecule": "COc1nccc(N2CC[C@H](CO)[C@@H](O)C2)c1C#N", "INHIBITION": -9.02}, {"molecule": "NCc1cccc(NC(=O)CCN2CCOCC2)c1", "INHIBITION": -5.1}, {"molecule": "O=C(C1CCC2(CCN(c3ncccn3)CC2)CO1)N1CCCC1", "note": "(stereo not drawn)", "INHIBITION": -7.24}, {"molecule": "CCN1Cc2ccccc2CC2(CCN(CC(=O)O)CC2)C1=O", "INHIBITION": 37.5}, {"molecule": "CC1(C)CN(C(=O)c2ncc(F)cc2F)CCC1(O)CN1CCOCC1", "note": "(stereo not drawn)", "INHIBITION": 76.3}, {"molecule": "COc1ccc(-c2ccnc3nc(N4CCCCC4)[nH]c(=O)c23)cc1", "INHIBITION": 30.8}, {"molecule": "O=C1[C@@H]2CCN(C3CCOCC3)C[C@@H]2OCCN1Cc1cccnc1", "INHIBITION": -8.54}, {"molecule": "COc1c(Br)c(C(=O)NC2CCCCC2)nn1C", "INHIBITION": -37.1}, {"molecule": "c1cncc(COC[C@H]2CC[C@H]3[C@H](CCN3Cc3cccs3)O2)c1", "INHIBITION": 31.8}, {"molecule": "O=C1CCCN1Cc1ncn2c1CN(C(=O)NC1CCCCC1)CCC2", "INHIBITION": -19.5}, {"molecule": "OC[C@H]1CN(C2Cc3ccccc3C2)C[C@H]1CN1CCC(O)CC1", "INHIBITION": 29.4}, {"molecule": "CC(=O)N1CCC(n2ccc(-c3cnc(N4CCOCC4)nc3)n2)CC1", "INHIBITION": 17.4}, {"molecule": "CC(=O)N1CCN(CC(C)(O)c2cccc(C(F)(F)F)c2)CC1", "note": "(stereo not drawn)", "INHIBITION": 33.3}, {"molecule": "CN1CC(=O)N(c2ccccc2)CC12CCN(C(=O)CC1CC1)C2", "note": "(stereo not drawn)", "INHIBITION": 4.68}, {"molecule": "CC(C)N(CCCNC(=O)C1CC1)S(C)(=O)=O", "INHIBITION": 5.91}, {"molecule": "CCCN1CCN(C(=O)CCn2nc(C(F)(F)F)c(Br)c2C)CC1", "INHIBITION": 6.67}, {"molecule": "Cc1occc(=O)c1OCc1noc(C(=O)NCC(C)C)n1", "INHIBITION": 26.9}, {"molecule": "COC(=O)c1ncccc1N1CCCC1", "INHIBITION": -0.71}, {"molecule": "CNC(=O)C1(Cc2cc(C(C)C)no2)CCN(Cc2cccnc2)C1", "note": "(stereo not drawn)", "INHIBITION": 13.125}, {"molecule": "Cn1cc(-c2nnn3c2COC(CNC(=O)c2cccs2)C3)cn1", "note": "(stereo not drawn)", "INHIBITION": 8.64}, {"molecule": "CS(=O)(=O)N1CC[C@@H]2OC(COCC(=O)N3CCCC3)CC[C@@H]21", "note": "(stereo partly drawn)", "INHIBITION": -8.94}, {"molecule": "COCC1CN(C(=O)COc2ccccc2)Cc2ncn(C)c21", "note": "(stereo not drawn)", "INHIBITION": 51.2}, {"molecule": "Cc1cccc(CN2CCc3ncnc(C4CC4)c3CC2)n1", "INHIBITION": -27.4}, {"molecule": "O=C(c1nccc2ccccc12)N1CCCCC1Cn1cccn1", "note": "(stereo not drawn)", "INHIBITION": 3.73}, {"molecule": "CC(C)c1nc(CN2CCCN(Cc3nccn3C)CC2)no1", "INHIBITION": -23.8}, {"molecule": "COCCCC1(CO)CCCN(Cc2nccs2)C1", "note": "(stereo not drawn)", "INHIBITION": 75.2}, {"molecule": "O=C1COC2(CCN(Cc3ccc(F)cc3)CC2)CN1", "INHIBITION": -7.35}, {"molecule": "CCOC1CCC2(CCN(C(=O)c3c[nH]cn3)CC2)c2ccccc21", "note": "(stereo not drawn)", "INHIBITION": 51.4}, {"molecule": "Cn1cc(C(=O)N[C@@H]2CN(Cc3ccc(F)cc3)[C@@H]3CCCO[C@@H]32)cn1", "INHIBITION": -17.1}, {"molecule": "COc1c(CNC(c2cccc(F)c2)c2nccn2C)c(C)nn1C", "note": "(stereo not drawn)", "INHIBITION": -16.8}, {"molecule": "CCC(NC1CCN(C(=O)c2ccccc2)CC1)c1cccs1", "note": "(stereo not drawn)", "INHIBITION": 7.22}, {"molecule": "CCC(CNC(=O)c1ccc(=O)[nH]n1)N1CCc2ccccc2C1", "note": "(stereo not drawn)", "INHIBITION": 28.5}, {"molecule": "Cc1cccc(CN2CCN(C(=O)c3cccnc3O)CC2)c1", "INHIBITION": 11.2}, {"molecule": "CN(C)C(=O)CNC(=O)c1cc2c(s1)CCN2S(C)(=O)=O", "INHIBITION": 26.3}, {"molecule": "CCOC(=O)c1n[nH]cc1-c1cncn1CCn1nc(C)c(C)c1C", "INHIBITION": 12.3}, {"molecule": "CC(C)N(C)CCNC(=O)N1CCN(Cc2ccon2)CC1", "INHIBITION": -0.514}, {"molecule": "Cc1csc(C(C)(C)NCCOc2ccc(CC#N)cc2)n1", "INHIBITION": 58.1}, {"molecule": "CCOC1COC2(CCN(S(=O)(=O)c3ccc(F)cc3)CC2)C1", "note": "(stereo not drawn)", "INHIBITION": 45.7}, {"molecule": "CCc1cc(CNC(=O)Nc2cc(F)cc(N3CCCC3)c2)on1", "INHIBITION": 38.3}, {"molecule": "Cc1ccc(C)c(NCc2nc3n(n2)CCCCC3)c1", "INHIBITION": 17.6}, {"molecule": "CSCCc1c(-c2ccccc2)ncn1CC(C)(C)N1CCCC1", "INHIBITION": 26.7}, {"molecule": "COc1cccc(C(=O)N2CCN(C(=O)CCCn3ccnc3)CC2)c1", "INHIBITION": 40.9}, {"molecule": "CCOc1ncccc1NC(=O)Nc1c(C)nn(C(C)C)c1C", "INHIBITION": 56.8}, {"molecule": "CC(=O)NC1CCCN(c2nc3ccccc3cc2CO)C1", "note": "(stereo not drawn)", "INHIBITION": 66.5}, {"molecule": "CC(=O)c1ccccc1-c1nc(CC2CCN(C)CC2)no1", "INHIBITION": 24.7}, {"molecule": "CCn1cc(CNC(=O)C2CCCC2)cn1", "INHIBITION": 38.3}, {"molecule": "Cc1cc(CN(C)C(=O)NC(C)Cc2ccco2)no1", "note": "(stereo not drawn)", "INHIBITION": 34.2}, {"molecule": "CC(C)(O)CN1CCN(C(=O)c2cnn(-c3ccccc3F)c2)CC1", "INHIBITION": 58.5}, {"molecule": "Cc1cc(NC(=O)C(C)N2CCN(c3ccccc3F)CC2)no1", "note": "(stereo not drawn)", "INHIBITION": 8.38}, {"molecule": "O=C1[C@H]2CN(Cc3ccncc3)C[C@H]2CN1c1ccsc1", "INHIBITION": 15.9}, {"molecule": "CCS(=O)(=O)N1CCc2c(cnc(-c3cccnc3)c2C(=O)O)C1", "INHIBITION": -1.26}, {"molecule": "Cc1ccc2c(c1)OC(C)CN2C(=O)c1c[nH]c(C)cc1=O", "note": "(stereo not drawn)", "INHIBITION": 26.9}, {"molecule": "CN(Cc1ccco1)[C@@H]1CN(Cc2ccoc2)C[C@@H]2CCCO[C@@H]21", "INHIBITION": 41.3}, {"molecule": "CCS(=O)(=O)NCC1Cn2nnc(-c3ccccc3)c2CO1", "note": "(stereo not drawn)", "INHIBITION": 54.4}, {"molecule": "COc1cccc(CNCc2c(C)nn(C)c2N(C)C)c1", "INHIBITION": 38.95}, {"molecule": "COCc1nc(C(=O)NS(=O)(=O)c2ccc(F)cc2F)cs1", "INHIBITION": -1.95}, {"molecule": "CC(C)c1nccn1C1CCCN(C(=O)CCNS(C)(=O)=O)C1", "note": "(stereo not drawn)", "INHIBITION": 36.1}, {"molecule": "Cc1nn2c(-c3snnc3C)nnc2s1", "INHIBITION": 61.8}, {"molecule": "Cc1cc(C)nc(N2CCC(C(=O)Nc3n[nH]c(CC(C)C)n3)CC2)n1", "INHIBITION": 4.93}, {"molecule": "Cc1nc(C)n(CC2CCCN2CC(=O)NCCc2ccsc2)n1", "note": "(stereo not drawn)", "INHIBITION": 91.3}, {"molecule": "O=C(c1ccc(-c2ccc(O)nc2)s1)N1CCSCC1", "INHIBITION": 3.295}, {"molecule": "CCCC(=O)N1CCC2(CC1)CN(Cc1cccc(C)n1)C(=O)CO2", "INHIBITION": 25.3}, {"molecule": "CCO[C@H]1CC[C@H]2[C@@H]1OCCN2C(=O)COc1ccccc1", "INHIBITION": 62}, {"molecule": "CCN(CC)C(CNC(=O)c1ccc(S(=O)(=O)NC)cc1)c1ccco1", "note": "(stereo not drawn)", "INHIBITION": 6.12}, {"molecule": "CCCn1c(NCCc2ccccc2)nc2c(C)nn(C)c2c1=O", "INHIBITION": 64.8}]}]}
